# Screens from PubChem.
# HTT cytoprotect = cytoprotection in Huntington HTT-Q103 PC12 cell model | AID 1471 | hit rate 0.14% among 230,000 | PC12 HTT-Q103 induced, cytoprotection, ATP luminescence, 40 h | Potency, µM (highest dose often 56.4 µM), inactives show cytoprotection (ATP increase), usual class: activators; also: potency is read from the fitted curve at half-maximal effect; % of control where 0% means no effect; nearly all actives have a fitted effect of over 45% in size
#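 Compounds added alongside 100 nM tebufenozide, which induces toxic Q103 huntingtin exon 1-GFP in stable PC12 cells; surviving cells quantified by luminescent ATP measurement. Medium: phenol red-free DMEM, 5% equine and 5% calf serum.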
# IMPase inh = membrane-permeable compound that blocks inositol monophosphatase | CHO-M1 cells, IP1 accumulation, HTRF TR-FRET ratio | P97697 | inhibition (IP1 accumulation), % at 46.1 µM | 120,000 tested, under 10 active; active = well fitted curve in the direction sought with a large enough effect in the signal ratio, not every such curve was filed as active; inconclusive = small, poorly fitted or top-dose-only effect, or a change in a side signal; inactive = no such curve, though single readings can be large or run the other way; the % refers to the signal ratio;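 also: cells stimulated with carbachol in lithium chloride buffer; plate controls were DMSO basal wells for no effect and reference inhibitor wells for full effect; higher means more IMPase inhibition seen as more IP1 and lower FRET ratio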
# Target sequence (P97697 whole entry, looked up): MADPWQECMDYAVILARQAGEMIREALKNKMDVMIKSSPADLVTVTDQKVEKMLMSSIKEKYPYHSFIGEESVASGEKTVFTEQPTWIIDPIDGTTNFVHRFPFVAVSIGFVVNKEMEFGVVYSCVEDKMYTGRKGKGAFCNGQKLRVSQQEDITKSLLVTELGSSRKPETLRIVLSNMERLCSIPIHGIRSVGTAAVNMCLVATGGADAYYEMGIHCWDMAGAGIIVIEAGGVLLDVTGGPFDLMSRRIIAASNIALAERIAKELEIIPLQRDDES
#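 Carbachol-driven Gq signalling in CHO-M1 cells (2000/well) generates IP1. Compounds that block IMPase raise IP1 and so reduce the FRET signal from Eu-anti-IP1 and d2-IP1 after a 10 min room-temperature lysis.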
# IMPase Li inh = membrane-permeable IMPase blocker, potentiated with lithium. CHO-M1 cells, IP1 TR-FRET (IP-One), carbachol + lithium. Potency, µM (titrated, usually from 59.4 µM), for inactives: at the top dose activity, negative = IMPase inhibition, actives largely listed as inhibitors. hit rate 0.35% among 210,000. AID 1457;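 also: IP1 builds up when IMPase is blocked and the TR-FRET signal falls; potency is read from the fitted curve at half-maximal effect; plate controls were basal vehicle for no effect and high inhibitor control for full effect; nearly all actives have a fitted effect of over 50% in size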
#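 CHO cells stably expressing M1 receptor (2000/well) were cultured 16–30 h, then exposed to compounds with a small lithium addition for 30 min at 37C. IP1 was measured by TR-FRET competition; AC50 from Hill fits.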
# HTT aggregate = reduces HttQ103-GFP aggregates in PC12 cells | Potency, µM (top dose mostly 46.1 µM), for inactives: at the highest dose activity change, negative = inhibition, usual class: inhibitors | hit rate 1.1% among 220,000 | PC12 HttQ103-GFP aggregates, Acumen cytometry, 40 h; also: potency is read from the fitted curve at half-maximal effect; % is scaled to controls: 0 for no effect and ±100 for the full control effect; nearly all actives have a fitted effect of over 60% in size
#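 Huntingtin Q103 exon 1–GFP aggregates in induced PC12 cells (100 nM tebufenozide) were quantified by cytometry from lysates, with compounds dosed in titration.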
# NPSR antag = antagonists of human neuropeptide S receptor cAMP signaling | Q6W5P4 | CHO-NPSR cells, cAMP TR-FRET, antagonist mode | Potency, µM (series often up to 38.3 µM), inactives show top-dose activity change, negative = inhibition, actives largely listed as inhibitors | hit rate 1% among 220,000; also: potency is read from the fitted curve at half-maximal effect; % is scaled to controls: 0 for no effect and ±100 for the full control effect; nearly all actives have a fitted effect of over 50% in size
# Target sequence (Q6W5P4 whole entry, looked up): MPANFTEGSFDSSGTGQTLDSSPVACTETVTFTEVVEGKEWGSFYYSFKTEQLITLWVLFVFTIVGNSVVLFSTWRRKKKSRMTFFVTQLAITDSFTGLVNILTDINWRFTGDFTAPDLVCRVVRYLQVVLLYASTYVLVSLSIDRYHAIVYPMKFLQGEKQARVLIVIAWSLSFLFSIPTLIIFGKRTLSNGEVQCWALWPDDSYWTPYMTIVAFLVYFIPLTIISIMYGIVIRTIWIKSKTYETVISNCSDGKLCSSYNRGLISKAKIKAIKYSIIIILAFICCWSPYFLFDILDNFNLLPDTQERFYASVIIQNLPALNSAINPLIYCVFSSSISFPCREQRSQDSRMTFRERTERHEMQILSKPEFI
# PNC inhibitor = blocks assembly of the perinucleolar compartment. PC3M PTB-GFP, PNC prevalence imaging, 16 h; active compounds read low. activity change (PNC), negative = inhibition, % at 10 µM. hit rate 3.1% among 140,000. AID 2417;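 active = readout at or below -70, meaning at least 70% loss of cells showing the perinucleolar compartment, a nuclear body marking cancer cells; inconclusive = readout between -30 and a set limit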;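 also: plate controls were DMSO wells for no effect and camptothecin positive control wells for full effect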
#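 Read-out is percentage of cells bearing a perinucleolar compartment, from automated 20x imaging of fixed, Hoechst-stained PC3M PTB-GFP cells. Cells were seeded 4 h, then exposed 16 h to compound (23 nl of library stock) in duplicate plates.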
# An asterisk follows results filed as active; ? = inconclusive; nt = not tested or not shown; ! = a repeat was not active; [ ] = remark or other dose. Shown are actives, neighbours in structure and some others; about 3.4% of the full set was active somewhere. Unless noted, calls follow the shape of the dose curve; as a rule, active = well fitted curve in the direction sought with a large enough effect; inconclusive = small, poorly fitted or top-dose-only effect, or another doubt; inactive = no such curve, though single readings can be large; an effect the other way counts as inactive or inconclusive.
SMILES,HTT cytoprotect,IMPase inh,IMPase Li inh,HTT aggregate,NPSR antag,PNC inhibitor
COc1ccc(-c2cc(C(F)F)n3ncc(C(=O)n4ccnc4C)c3n2)cc1,21%[10 µM],nt,2%,31%,-60%,17
COc1ccc(CCNc2oc(-c3ccco3)nc2C#N)cc1,-25%[0.074 µM],-13,5%,8%,-13%[46.1 µM],-100*
Cc1cc(C)c(C(=O)COC(=O)c2cc([N+](=O)[O-])ccc2NCCO)cc1C,nt,11,2%,0.014µM*,-21%,2
COc1ccc([C@@H]2CNC(=O)C2)cc1OC1CCCC1,?,5,-3%,3%[20.6 µM],nt,nt
O=C(N/N=C/c1ccc(O)cc1)c1cccc(C(F)(F)F)c1,-6%[10 µM],nt,-1%,9%,2%,1
O=C(O)c1cc(O)c2c(c1)[C@H]([C@H]1c3cc(C(=O)O)cc(O)c3C(=O)c3c(O[C@@H]4OC(CO)C(O)C(O)C4O)cccc31)c1cccc(O[C@@H]3OC(CO)C(O)C(O)C3O)c1C2=O (stereo partly drawn),-76%,nt,4%,9%,nt,nt
Nc1cc(-c2ccc(Br)cc2)nn1S(=O)(=O)c1cccc2nsnc12,-76%,15,0%[38.3 µM],25µM*,-9%[46.1 µM],8
COC(=O)c1cc(NC(=O)c2cc(C(C)(C)C)nn2Cc2ccc(F)cc2)ccc1N1CCOCC1,-22%[10 µM],nt,nt,-6%[9.22 µM],-34%,nt
CC(C)CNC(=O)COC(=O)c1c2c(nc3ccccc13)/C(=C/c1cccs1)CC2,-19%[10 µM],?,nt,5.6µM*,-24%[46.1 µM],?
O=C(N/N=C\c1cn(-c2ccccc2)nc1-c1ccccc1)c1ccc(Br)o1,-49%,18,14%[38.3 µM],25µM*,-29%[46.1 µM],-19
CC1=CC(=O)C(C(C)C)=C/C1=N/OS(=O)(=O)c1ccccc1,-63%[10 µM],nt,nt,-33%[9.22 µM],4µM*,nt
Nc1ccc(C(=O)c2ccccc2C(=O)O)cc1Cl,10%[0.074 µM],-5,0%[38.3 µM],-1%,-7%[46.1 µM],-107*
O=C(c1ccco1)N1CCC2(CC1)CN(c1ccccc1)C2,0%,nt,-6%,nt,nt,nt
COc1cc2nc(=S)n3[nH]c(CCn4nc(C)cc4C)nc3c2cc1OC,-50%[10 µM],?,10µM*,?,-6%[46.1 µM],-27
Cc1ccc(NC(=O)CSCC(=O)Nc2ncc3c(n2)CC(c2ccco2)CC3=O)cc1 (stereo not drawn),-1%[10 µM],2,5%[38.3 µM],-2%,-8%[46.1 µM],-85*
CCCCc1cc(=O)oc2c(CN3CCCC3)c(O)c(Cl)cc12,-5%,?,10µM*,11%,-4%[46.1 µM],18
Cc1ccc2cc3cc(C(=O)NCCN4CCOCC4)oc3nc2c1,15%[10 µM],-4,4%,-7%,4%[46.1 µM],-100*
O=C1c2c(O)ccc(O)c2C(=O)c2c(NCCNCCO)ccc(NCCNCCO)c21,-274%,?,30%,10µM*,10µM*,nt
CCOC(=O)c1ccc(-c2cc(C)no2)[nH]1,nt,nt,-10%,-7%,16%,21
COc1ccc(COc2ccccc2C(N)=O)cc1F,nt,nt,-1%,16µM*,3%,48
Cn1c(=O)n(C)c2cc(NS(=O)(=O)c3ccc(C(C)(C)C)cc3)ccc21,6%[10 µM],nt,9%,13%[9.22 µM],-6%,nt
CC(Oc1cc(Cl)ccc1Cl)C(=O)N/N=C\c1ccnn1C (stereo not drawn),nt,nt,5%,-3%,-3%,-109*
CCNc1ncc2nc(-c3ccc(OC)cc3)c(=O)n(Cc3cccs3)c2n1,-37%,nt,-22%,nt,nt,nt
Cc1ccc(-n2c(=O)c(C#N)cc3c(=O)n4cccc(C)c4nc32)cc1,5%,3,10µM*,-9%,6%[46.1 µM],-25
CSc1nc(N)nc(SCC(=O)Nc2ccc(Cl)cc2)c1C#N,-14%,6,23%[38.3 µM],8%,?,?
SMILES,HTT cytoprotect,IMPase inh,IMPase Li inh,HTT aggregate,NPSR antag,PNC inhibitor
CC(C)OCCCNC1=C(Cl)C(=O)c2ccccc2C1=O,-2%[10 µM],nt,nt,-14%[9.22 µM],10µM*,nt
O=C(Nc1nnc(C2CC2)s1)C1COc2ccccc2O1 (stereo not drawn),-58%[10 µM],nt,-1%,-14%,-8%,nt
CCOC(=O)Cn1c(CN2CCN(C(c3ccccc3)c3ccccc3)CC2)nc2c1c(=O)n(C)c(=O)n2C,5%[10 µM],?,35%[38.3 µM],-15%,16µM*,?
COc1cccc(C(=O)Oc2c(CN3CCOCC3)cc(Cl)c3cccnc23)c1,-93%[10 µM],11,39%[38.3 µM],11µM*,10µM*,7
O=C(COC(=O)Cc1ccc(S(=O)(=O)N2CCCCC2)s1)Nc1ccc2c(c1)OCO2,0%[10 µM],8,9%[38.3 µM],19%,-2%[46.1 µM],17
Cc1cc(/C=C2/SC(=S)N(c3ccc([N+](=O)[O-])cc3)C2=O)c(C)n1-c1cccnc1,nt,nt,2%,4µM*,-22%,39
CC(C)NS(=O)(=O)c1ccc(OCC(=O)N2CCN(c3ccccc3)CC2)cc1,4%[10 µM],nt,1%,-1%[9.22 µM],-4%,nt
CCCC/C=C/C(NC(=O)c1ccccc1)c1ccccc1 (stereo not drawn),7%,nt,6%,nt,nt,nt
COc1ccc(C(=O)N2CCN(C(=O)c3cc(OC)c(OC)c(OC)c3)CC2)cc1,-1%,7,19%[38.3 µM],17%,5%[46.1 µM],18
Cc1cccc(C)c1NC(=S)NC(C)CCc1ccccc1 (stereo not drawn),8%[10 µM],9,17%,-23%,-13%[46.1 µM],-82*
CCNC(=S)Nc1scc(-c2ccccc2)c1C(=O)OCC,nt,nt,?,14µM*,-56%,2
Cc1noc(C)c1CSc1ccccc1C(=O)N1CCN(c2ccccc2)CC1,44%[10 µM],14,22%,-3%,-2%[46.1 µM],-100*
Cc1nnc(N/N=C/c2cc([N+](=O)[O-])c(N3CCC(C)CC3)cc2N2CCC(C)CC2)n1N,-23%,13,52%[38.3 µM],?,10µM*,-30
CCOC(=O)c1sc(NC(=O)CNC(=O)Cn2cnc3sc(C)c(C)c3c2=O)nc1C,-3%,6,4%[38.3 µM],-7%[9.22 µM],-7%[46.1 µM],-19
Cc1cc([N+](=O)[O-])cc(/C=N\NC(=O)C2COc3ccccc3O2)c1O (stereo not drawn),5%[10 µM],nt,nt,-12%[9.22 µM],6%,nt
COc1ccc(C(=O)Oc2c(CN3CCOCC3)cc(Cl)c3cccnc23)cc1,-102%,-2,44%[38.3 µM],?,-13%[46.1 µM],?
COc1ccc(C(=O)NC(=S)Nc2ccc(N3CCOCC3)c(Cl)c2)cc1[N+](=O)[O-],3%[10 µM],nt,-4%,13%,-4%,-100*
O=C(N/N=C/c1cc(Cl)ccc1O)C(=O)Nc1ccccc1OC(F)(F)C(F)F,nt,nt,-17%,?,-16%,-90*
Cc1nnc(C)n1/N=C/c1ccccc1,-4%,5,-10%[38.3 µM],1%,-6%[46.1 µM],24
COc1ccc(Oc2nccc(-c3ccc(F)cc3)c2C#N)cc1,-1%,?,28µM*,-7%,?,-15
Cc1cc(/C=N/n2cnnc2)c(C)n1-c1ccc(OCc2ccc(Cl)cc2Cl)cc1,-55%,15,70%[38.3 µM],6.3µM*,?,12
